Reference: PMC10313818

Key:
Test in all cases: cross-linking mass spectrometry
Conditions in all cases: not determined
ACACA = ACACA (UniProt Q13085)
COX7C = COX7C (UniProt P15954)
HSDL2 = HSDL2 (UniProt Q6YN16)
IDH3G = IDH3G (UniProt P51553)
ADCK1 = ADCK1 (UniProt Q86TW2)
ALDH3A2 = ALDH3A2 (UniProt P51648)
APOO = APOO (UniProt Q9BUR5)
ATP5PF = ATP5PF (UniProt P18859)
COQ3 = COQ3 (UniProt Q9NZJ6)
GUF1 = GUF1 (UniProt Q8N442)
HADHA = HADHA (UniProt P40939)
MTRF1L = MTRF1L (UniProt Q9UGC7)
NOCT = NOCT (UniProt Q9UK39)
Sequence of NOCT (Q9UK39 whole entry): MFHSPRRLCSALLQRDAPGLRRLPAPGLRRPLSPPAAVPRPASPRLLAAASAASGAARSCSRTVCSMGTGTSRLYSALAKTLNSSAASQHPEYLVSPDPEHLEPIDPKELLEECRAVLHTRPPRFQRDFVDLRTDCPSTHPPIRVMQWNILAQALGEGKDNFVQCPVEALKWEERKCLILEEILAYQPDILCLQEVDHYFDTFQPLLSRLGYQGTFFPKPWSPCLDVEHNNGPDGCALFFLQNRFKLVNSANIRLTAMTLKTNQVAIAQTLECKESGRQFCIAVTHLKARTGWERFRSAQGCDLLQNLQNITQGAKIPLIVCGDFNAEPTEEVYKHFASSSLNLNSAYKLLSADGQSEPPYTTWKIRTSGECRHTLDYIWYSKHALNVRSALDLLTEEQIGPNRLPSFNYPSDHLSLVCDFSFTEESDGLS

OGDH = OGDH (UniProt Q02218)
OGDHL = OGDHL (UniProt Q9ULD0)
PDSS1 = PDSS1 (UniProt Q5T2R2)
PHB2 = PHB2 (UniProt Q99623)
PMPCA = PMPCA (UniProt Q10713)
PRDX6 = PRDX6 (UniProt P30041)
RMND1 = RMND1 (UniProt Q9NWS8)
SAMM50 = SAMM50 (UniProt Q9Y512)
SDHA = SDHA (UniProt P31040)
SIRT3 = SIRT3 (UniProt Q9NTG7)
SLC25A19 = SLC25A19 (UniProt Q9HC21)
Sequence of SLC25A19 (Q9HC21 whole entry): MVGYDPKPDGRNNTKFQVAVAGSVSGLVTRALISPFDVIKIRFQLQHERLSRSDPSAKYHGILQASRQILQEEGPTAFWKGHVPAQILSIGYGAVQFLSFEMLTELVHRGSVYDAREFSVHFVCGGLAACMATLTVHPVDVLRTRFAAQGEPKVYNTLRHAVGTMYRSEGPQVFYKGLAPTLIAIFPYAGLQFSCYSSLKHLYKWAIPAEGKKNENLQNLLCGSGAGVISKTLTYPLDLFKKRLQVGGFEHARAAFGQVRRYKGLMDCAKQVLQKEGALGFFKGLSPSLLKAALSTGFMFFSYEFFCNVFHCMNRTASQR

SPRYD4 = SPRYD4 (UniProt Q8WW59)
TBRG4 = TBRG4 (UniProt Q969Z0)
TUFM = TUFM (UniProt P49411)

Sequence of BCKDHB, P21953 (P21953 whole entry): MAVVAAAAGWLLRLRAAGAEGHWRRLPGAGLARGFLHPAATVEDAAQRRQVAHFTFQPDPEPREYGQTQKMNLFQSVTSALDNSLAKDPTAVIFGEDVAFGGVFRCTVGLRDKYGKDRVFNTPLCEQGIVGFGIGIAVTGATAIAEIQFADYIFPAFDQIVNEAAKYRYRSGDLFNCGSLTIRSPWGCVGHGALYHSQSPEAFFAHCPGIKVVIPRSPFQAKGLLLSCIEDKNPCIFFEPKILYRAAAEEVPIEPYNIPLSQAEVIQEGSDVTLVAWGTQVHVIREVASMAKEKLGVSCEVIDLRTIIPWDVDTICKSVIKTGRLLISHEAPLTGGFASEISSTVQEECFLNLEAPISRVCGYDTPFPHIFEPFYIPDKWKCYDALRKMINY
Sequence of ALDH4A1, P30038 (P30038 whole entry): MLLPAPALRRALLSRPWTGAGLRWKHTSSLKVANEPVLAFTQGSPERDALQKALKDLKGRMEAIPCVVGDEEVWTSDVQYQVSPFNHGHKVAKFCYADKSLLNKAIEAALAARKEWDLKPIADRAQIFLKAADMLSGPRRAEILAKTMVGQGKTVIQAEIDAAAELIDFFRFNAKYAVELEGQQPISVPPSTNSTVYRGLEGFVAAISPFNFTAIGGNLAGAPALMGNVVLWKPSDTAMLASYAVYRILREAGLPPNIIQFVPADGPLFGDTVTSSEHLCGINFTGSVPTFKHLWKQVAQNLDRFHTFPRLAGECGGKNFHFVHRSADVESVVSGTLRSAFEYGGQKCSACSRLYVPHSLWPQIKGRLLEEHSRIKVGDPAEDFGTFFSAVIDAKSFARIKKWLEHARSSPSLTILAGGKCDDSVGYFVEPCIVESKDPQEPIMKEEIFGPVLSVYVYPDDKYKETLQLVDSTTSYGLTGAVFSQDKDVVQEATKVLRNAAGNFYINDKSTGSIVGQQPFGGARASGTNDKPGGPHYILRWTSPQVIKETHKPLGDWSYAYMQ
Sequence of ATP5F1D, P30049 (P30049 whole entry): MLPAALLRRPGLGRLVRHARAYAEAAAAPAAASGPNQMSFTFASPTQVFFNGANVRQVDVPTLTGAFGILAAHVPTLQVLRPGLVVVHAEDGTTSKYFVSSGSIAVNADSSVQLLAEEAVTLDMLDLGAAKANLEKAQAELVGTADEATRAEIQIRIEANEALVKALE
Sequence of NDUFC1, O43677 (O43677 whole entry): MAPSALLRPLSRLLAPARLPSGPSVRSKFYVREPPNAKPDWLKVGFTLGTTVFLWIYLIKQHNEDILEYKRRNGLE
Sequence of PDHA1, P08559 (P08559 whole entry): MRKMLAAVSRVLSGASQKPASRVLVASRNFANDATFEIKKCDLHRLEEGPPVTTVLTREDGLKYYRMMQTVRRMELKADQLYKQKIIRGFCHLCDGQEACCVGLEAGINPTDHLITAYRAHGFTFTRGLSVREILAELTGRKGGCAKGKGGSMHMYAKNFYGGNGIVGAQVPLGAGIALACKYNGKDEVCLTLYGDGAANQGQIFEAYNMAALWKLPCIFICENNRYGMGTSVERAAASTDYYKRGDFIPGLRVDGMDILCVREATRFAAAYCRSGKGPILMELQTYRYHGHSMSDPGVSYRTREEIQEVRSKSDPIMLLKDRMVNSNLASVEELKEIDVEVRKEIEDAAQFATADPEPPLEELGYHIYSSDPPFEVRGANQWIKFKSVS
Sequence of MACROD1, Q9BQ69 (Q9BQ69 whole entry): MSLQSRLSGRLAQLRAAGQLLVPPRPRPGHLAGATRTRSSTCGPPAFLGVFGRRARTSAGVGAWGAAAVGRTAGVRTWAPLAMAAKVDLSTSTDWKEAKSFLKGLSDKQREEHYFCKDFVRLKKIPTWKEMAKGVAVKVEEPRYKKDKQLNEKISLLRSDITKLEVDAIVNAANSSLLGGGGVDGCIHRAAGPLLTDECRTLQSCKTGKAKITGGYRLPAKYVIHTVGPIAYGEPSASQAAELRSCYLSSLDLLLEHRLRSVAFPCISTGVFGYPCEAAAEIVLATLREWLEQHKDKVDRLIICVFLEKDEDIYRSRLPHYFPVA
Sequence of ATP5PD, O75947 (O75947 whole entry): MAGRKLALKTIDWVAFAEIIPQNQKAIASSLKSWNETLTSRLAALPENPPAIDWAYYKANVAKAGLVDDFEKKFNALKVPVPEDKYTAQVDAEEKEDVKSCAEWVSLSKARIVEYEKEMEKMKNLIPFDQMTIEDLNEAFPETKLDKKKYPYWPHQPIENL
Sequence of COQ3 (Q9NZJ6 whole entry): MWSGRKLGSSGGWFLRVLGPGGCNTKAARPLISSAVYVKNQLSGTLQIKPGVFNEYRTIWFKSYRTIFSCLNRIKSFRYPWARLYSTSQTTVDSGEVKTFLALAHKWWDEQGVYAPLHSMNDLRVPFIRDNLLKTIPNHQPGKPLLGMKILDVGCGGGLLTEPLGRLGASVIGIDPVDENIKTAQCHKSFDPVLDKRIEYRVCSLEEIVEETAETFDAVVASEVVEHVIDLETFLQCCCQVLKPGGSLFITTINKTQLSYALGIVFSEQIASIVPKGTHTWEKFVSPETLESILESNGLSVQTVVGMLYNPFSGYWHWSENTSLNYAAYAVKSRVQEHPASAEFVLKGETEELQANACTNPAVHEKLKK
Sequence of BPHL, Q86WA6 (Q86WA6 whole entry): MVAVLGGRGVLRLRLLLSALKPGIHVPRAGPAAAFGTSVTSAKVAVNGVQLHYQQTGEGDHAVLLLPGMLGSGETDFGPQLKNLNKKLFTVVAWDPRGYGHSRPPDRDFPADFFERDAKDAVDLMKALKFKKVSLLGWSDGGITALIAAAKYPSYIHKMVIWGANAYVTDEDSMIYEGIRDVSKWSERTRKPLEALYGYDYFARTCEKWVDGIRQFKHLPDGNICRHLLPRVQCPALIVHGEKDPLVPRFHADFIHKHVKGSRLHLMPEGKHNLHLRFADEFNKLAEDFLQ
Sequence of VDAC1, P21796 (P21796 whole entry): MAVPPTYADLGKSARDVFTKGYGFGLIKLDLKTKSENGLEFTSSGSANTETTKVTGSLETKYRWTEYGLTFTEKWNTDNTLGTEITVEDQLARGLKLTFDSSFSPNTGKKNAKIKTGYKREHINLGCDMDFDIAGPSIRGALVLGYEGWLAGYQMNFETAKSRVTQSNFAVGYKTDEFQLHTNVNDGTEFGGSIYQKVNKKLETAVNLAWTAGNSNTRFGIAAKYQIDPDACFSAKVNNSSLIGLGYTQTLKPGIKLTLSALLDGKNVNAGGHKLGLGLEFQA
Sequence of ADCK1 (Q86TW2 whole entry): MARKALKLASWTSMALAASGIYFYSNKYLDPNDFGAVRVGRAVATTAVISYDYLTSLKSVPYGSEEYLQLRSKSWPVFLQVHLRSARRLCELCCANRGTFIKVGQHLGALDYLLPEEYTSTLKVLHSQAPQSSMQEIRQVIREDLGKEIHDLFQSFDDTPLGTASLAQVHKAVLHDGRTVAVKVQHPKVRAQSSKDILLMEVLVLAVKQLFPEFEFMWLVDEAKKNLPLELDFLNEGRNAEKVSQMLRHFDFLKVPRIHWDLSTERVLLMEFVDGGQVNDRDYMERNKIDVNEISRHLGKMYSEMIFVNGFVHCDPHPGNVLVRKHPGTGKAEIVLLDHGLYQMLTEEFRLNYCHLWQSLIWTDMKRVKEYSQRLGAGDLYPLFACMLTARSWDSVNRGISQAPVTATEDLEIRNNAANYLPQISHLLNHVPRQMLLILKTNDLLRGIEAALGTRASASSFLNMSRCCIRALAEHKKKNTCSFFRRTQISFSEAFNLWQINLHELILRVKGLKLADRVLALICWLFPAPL
Sequence of ACADM, P11310 (P11310 whole entry): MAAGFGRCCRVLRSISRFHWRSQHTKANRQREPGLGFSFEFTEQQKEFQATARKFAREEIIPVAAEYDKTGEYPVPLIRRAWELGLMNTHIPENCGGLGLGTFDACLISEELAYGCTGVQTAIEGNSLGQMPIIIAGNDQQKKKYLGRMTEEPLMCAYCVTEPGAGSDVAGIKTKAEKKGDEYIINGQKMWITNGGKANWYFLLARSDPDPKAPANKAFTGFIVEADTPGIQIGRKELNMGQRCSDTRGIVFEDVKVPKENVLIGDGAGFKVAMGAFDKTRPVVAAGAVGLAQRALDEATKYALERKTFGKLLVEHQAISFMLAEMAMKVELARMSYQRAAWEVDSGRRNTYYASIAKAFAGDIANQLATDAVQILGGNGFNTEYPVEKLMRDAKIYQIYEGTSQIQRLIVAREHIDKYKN
Sequence of ATP5PF (P18859 whole entry): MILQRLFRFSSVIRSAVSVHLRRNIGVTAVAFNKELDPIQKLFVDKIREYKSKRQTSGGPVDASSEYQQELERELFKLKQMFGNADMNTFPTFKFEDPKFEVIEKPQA

HSPD1, P10809
cross-linked residues (ACACA): K58 - K2167
cross-linked residues (COX7C): K58 - K34
cross-linked residues (HSDL2): K418 - K304
cross-linked residues (IDH3G): K31 - K214

NDUFC1, O43677
cross-linked residues (ADCK1): K28 - K325

HADHA, P40939
cross-linked residues (ALDH3A2): K254 - M1

GUF1, Q8N442
cross-linked residues (APOO): K351 - K27

ATP5PD, O75947
cross-linked residues (ATP5PF): K63 - K79

DHX30, Q7L2E3
cross-linked residues (COQ3): K303 - K196

ACADM, P11310
cross-linked residues (GUF1): K144 - K664

BCL2, P10415
cross-linked residues (HADHA): M1 - K254

TOMM20, Q15388
cross-linked residues (MTRF1L): K56 - K74

ALDH4A1, P30038
cross-linked residues (NOCT): K93 - M1

VDAC1, P21796
cross-linked residues (OGDH): K61 - K999

PDHA1, P08559
cross-linked residues (OGDHL): K40 - K525

NDUFV3, P56181
cross-linked residues (PDSS1): M1 - K91

PHB1, P35232
cross-linked residues (PHB2): K202 - K216

PMPCB, O75439
cross-linked residues (PMPCA): K148 - K64

COX5B, P10606
cross-linked residues (PRDX6): K57 - K63

BCKDHB, P21953
cross-linked residues (RMND1): K381 - K145

VDAC2, P45880
cross-linked residues (SAMM50): K74 - G2

SNAP29, O95721
cross-linked residues (SDHA): K124 - K517

MACROD1, Q9BQ69
cross-linked residues (SIRT3): K99 - K399

BPHL, Q86WA6
cross-linked residues (SLC25A19): V2 - V2

ATP5F1D, P30049
cross-linked residues (SPRYD4): K136 - K33

ACSM4, P0C7M7
cross-linked residues (TBRG4): K542 - K576

ACACB, O00763
cross-linked residues (TUFM): K1705 - K259
